Here are results for 54 molecules from PubChem BioAssay AID504707 (The Scripps Research Institute Molecular Screening Center, 2011).

Out of some 340,000 compounds screened, about 280 (0.082%) were called active.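 How the source made its calls: active means percent activation above the mean of all tested compounds plus 3 SD (cut at about 19% in these data); inactive means the rest.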 For the sample, actives were picked, then their nearest neighbours and some compounds at random.

This assay concerns the target cAMP-dependent protein kinase type I-alpha regulatory subunit (Bos taurus) + cAMP-dependent protein kinase catalytic subunit beta (Mus musculus) (UniProt P00514+P68181). Put plainly: activators of PKA-R1A holoenzyme, primary screen, biochemical, fluorescence polarization, Cy5-IP20, bovine R1A, mouse PKAc (AID 504707).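 Further: higher means more PKAc released from R1A so a rise in polarization.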 The note with it: PKA-R1A dissociation, at 11.4 µM, stronger effect = higher value, scaled: DMSO 0%, 113 µM cGMP 100%. (Polarisation of emitted light reports the rotation of a fluorescent probe.)
As for `CC1CN(C(=O)c2cccc(NS(=O)(=O)c3ccc(Br)cc3)c2)CC(C)O1` (centres undefined), the activation is -7.05% (inactive).

For the molecule `COC(=O)C[C@H]1C[C@@H]2c3cc(NC(=O)Nc4ccccc4)ccc3O[C@@H]2[C@@H](CO)O1`, the activation was 1.1% (inactive).

Regarding `CC(C)CCNc1nc(N2CCCC2)c2c(c1C#N)CCN(C)C2`, the activation is 6.18% (inactive).

In the case of `Cc1csc(SCC(=O)Nc2ccc(C)c(S(=O)(=O)N(C)C)c2)n1`, the activation is -1.19% (inactive).

Consider `CC1=C(C(=O)N2CCOCC2)CC(CC(=O)NCCN2CCOCC2)C(=O)N1CCC1=CCCCC1` (centres undefined), for which the activation was -5.53% (inactive).

Take `O=S1(=O)CCN(C2CCCCCCCCCCC2)CC1`: the activation is 7.32% (inactive).

In the case of `Cn1ncc2c(NNC(=O)Cc3cccc4ccccc34)ncnc21`, the activation was -20.9% (inactive).

Consider `COc1ccc(CN2CC(C(=O)NC3CCCCC3)CC2=O)cc1` (centres undefined), for which the activation is 6.81% (inactive).

With `N#CCCC(C#N)(c1cccnc1)N1CCOCC1` (centres undefined), the activation was 9.19% (inactive).

`Cc1cccc(S(=O)(=O)N(C)C[C@@H]2OCc3cnnn3CCCC(=O)N([C@H](C)CO)C[C@@H]2C)c1`: the activation was 1.99% (inactive).

On to `Cn1c(CCN2CCN(c3ccccn3)CC2)nc2cc(NS(=O)(=O)c3ccc(F)cc3)ccc21`, for which the activation is -5.08% (inactive).

On to `Cc1ccccc1NC(=O)Cc1nc(COC(=O)CNC(=O)c2ccc(Cl)cc2Cl)cs1`, for which the activation is 4.88% (inactive).

Consider `c1ccc(Cn2nnc3c(NCC4CC4)ncnc32)cc1`, for which the activation is 5.88% (inactive).

With `Nc1nonc1-n1nnc(C(=O)N/N=C/c2ccc(Cl)cc2)c1-c1ccc2c(c1)OCO2`, the activation was -7.77% (inactive).

As for `O[C@H]1CN(Cc2cccs2)[C@@H](c2ccc(Cl)cc2)C[C@@H]1n1cc(C2CC2)nn1`, the activation is -6.87% (inactive).

With `CCCCN=C(N)/C(C(=O)OCC)=C(\O)c1ccc(OC)cc1`, the activation is -0.11% (inactive).

Take `O=C(Nc1ccc2c(c1)[C@@H]1C[C@@H](CC(=O)N3CCCCC3)O[C@@H](CO)[C@@H]1O2)NC1CCCCC1`: the activation was 19.6% (active).

For `Cc1cc(C)c2c(=O)n3c(nc2c1)C(CC(C)C)NC(=O)c1cc2ccccc2cc1-3` (centres undefined), the activation was -8.23% (inactive).

For `Cc1ccc(NC(=O)Cn2sc3ccccc3c2=O)cc1`, the activation is 8.53% (inactive).

For `O=C(O)C1=C(C(=O)O)C2CCC1C2`, the activation was 7.53% (inactive).

Take `Cc1ccc(S(=O)(=O)/N=C2\C=C(NS(=O)(=O)c3ccc(C)cc3)C(=O)c3ccccc32)cc1`: the activation is -6.85% (inactive).

With `CCC(C)C1(C2CCCC2)NC(=O)NC1=O` (centres undefined), the activation was -4.54% (inactive).

Take `CC1CCC2(CC1)NC(=O)N(CC(=O)NCc1ccco1)C2=O` (centres undefined): the activation is -3.37% (inactive).

Take `O=C(c1ccc(N2CCCC2=O)cc1)N1CCN(c2ccc(C(F)(F)F)cc2[N+](=O)[O-])CC1`: the activation was 0.5% (inactive).

In the case of `Cc1cc(C)c(C#N)c(SCC(=O)NN2CC(=O)N(c3ccccc3F)CC2=O)n1`, the activation is -8.96% (inactive).

Turning to `CC1=C(C(=O)N2CCOCC2)CC(CC(=O)NCc2cccc3ccccc23)C(=O)N1CCC1=CCCCC1` (centres undefined), the activation is -16.2% (inactive).

Consider `O=C(NN=Cc1ccc2c(c1)CCC2)c1ccccc1O`, for which the activation is 10.6% (inactive).

`CC(Sc1ccc(S(=O)(=O)N2CCN(C)CC2)cn1)C(=O)NC1CCCC(C)C1C` (centres undefined): the activation was 1.21% (inactive).

As to `Cc1ccc([C@H]2C[C@H](O)[C@@H](n3cc(COC(=O)c4ccccc4)nn3)CN2CC2CCCCC2)cc1`, the activation was -14.8% (inactive).

`O=C1c2ccccc2-c2ccccc2NC1O` (centres undefined): the activation is 10.3% (inactive).

On to `O=C(CN1CCN(S(=O)(=O)c2ccc(Cl)s2)CC1)NCc1ccc(Cl)cc1`, for which the activation is 6.31% (inactive).

With `CCn1c(SCC(=O)N(C)C2CCS(=O)(=O)C2)nnc1-c1cccs1` (centres undefined), the activation was 0.15% (inactive).

`CCc1nc2c(=O)[nH]cnc2o1`: the activation is 12.2% (inactive).

As for `O[C@@H]1C[C@H](c2ccccc2)N(Cc2cccs2)C[C@H]1n1cc(C2CC2)nn1`, the activation is 8.01% (inactive).

`O=C(CCCN1C(=O)C(c2ccccc2)Oc2cccnc21)Nc1ccccc1Br` (centres undefined): the activation is -1.04% (inactive).

`CCOC(=O)C1(O)CC(C)=NN1C(=O)c1cccc(Br)c1` (centres undefined): the activation is -8.67% (inactive).

On to `C[C@H]1CN(c2ccc(Br)cc2)C(=O)[C@@H]1CC(=O)Nc1ccc(Br)cc1`, for which the activation is -2.37% (inactive).

Consider `OCC1OC(n2cnc3c(N4CCCC4)ncnc32)C(O)C1O` (centres undefined), for which the activation was 2.45% (inactive).

With `Cc1ccc(S(=O)(=O)N2C[C@H]3C(=O)C[C@@H](c4cccc5ccccc45)N(S(=O)(=O)c4ccc(C)cc4)[C@H]3C[C@H]2c2ccc(Cl)cc2)cc1`, the activation is 1.48% (inactive).

Turning to `COc1ccc(-c2ccc(CN3C(C(C)C)C(=O)N(Cc4cn(CC5CCCCC5)nn4)CCS3(=O)=O)cc2)cn1` (centres undefined), the activation was 6.26% (inactive).

In the case of `O=C1CC[C@@H](C(=O)N2CSC[C@@H]2C(=O)Nc2ccc(C(F)(F)F)cc2)N1`, the activation was 0.56% (inactive).

Consider `COCCCN1C(=O)C(CC(=O)NCc2cccs2)CC(C(=O)N2CCOCC2)=C1C` (centres undefined), for which the activation is -6.5% (inactive).

Regarding `Cc1ccc(C=O)c([B-](F)(F)F)c1`, the activation is -6.39% (inactive).

As to `Cc1ccc(CCNC(=O)c2ccc3nc4ccccc4c(=O)n3c2)cc1`, the activation was 1.64% (inactive).

Take `COc1ccc(S(=O)(=O)N2CCC(C(=O)NCCC(=O)Nc3ccccc3OC)CC2)cc1`: the activation was -8.6% (inactive).

As to `CC1=C(C(=O)Nc2cccc(C(=O)NCC(C)c3ccccc3)c2)SCCO1` (centres undefined), the activation is 9.58% (inactive).

For the molecule `CN1CCN(S(=O)(=O)c2cccc(C(=O)Nc3sccc3C#N)c2)CC1`, the activation was -12.1% (inactive).

As to `CC(OC(=O)c1cccnc1Cl)C(=O)NC1CCCCC1` (centres undefined), the activation was 0.33% (inactive).

Consider `COc1ccc(NC(=O)c2cc(=O)[nH]c3ccccc23)cc1S(=O)(=O)N1CCOCC1`, for which the activation is 3.45% (inactive).

In the case of `Cc1ccc(S(=O)(=O)N2CCOCC2)cc1NC(=O)c1ccncc1`, the activation was -4.48% (inactive).

Regarding `CCOc1ccc(C(=O)Nc2ccc(S(=O)(=O)Nc3cc(C)on3)cc2)cc1`, the activation is 3.9% (inactive).

Consider `CC1CCCC(NC(=O)COC(=O)c2ccccc2C(=O)N(C)C2CCCCC2)C1C` (centres undefined), for which the activation is 4.19% (inactive).

Consider `COn1c(=O)c(=O)n(OC)c2ccccc21`, for which the activation was -14.3% (inactive).

As to `CCOc1ccc(CCNC(=O)COC(=O)c2ccc(C)c(S(=O)(=O)N3CCOCC3)c2)cc1OCC`, the activation was -10.3% (inactive).
